# A selection: hits, their analogues and other compounds. The true share with any hit is near 1.2%.
# N-glyco inh: blocks N-linked glycosylation in D54 reporter cells; D54 ERlucT glycosylation luciferase reporter, 24 h; percent of 100 nM tunicamycin response; reporter increase, % at 12.5 µM; 360,000 compounds, 0.23% hits;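 active means mean luciferase reporter signal, scaled so untreated is 0 and the glycosylation-blocking control 100, at or above a set limit in every replicate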;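 further: luciferase carries N-glycosylation sites so blocking glycosylation raises the light; 0% = median of neutral control wells and 100% = median of 100 nM tunicamycin wells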
# NSD2 HMT inh: inhibitors of human histone methyltransferase NSD2; O96028; NSD2 peptide methylation, AlphaScreen, 120 min; inhibition, % at 12.5 µM; 310,000 compounds, 0.54% hits; AID 743445; in the data active means inhibition above about 50%
# Target sequence (O96028 whole entry, looked up): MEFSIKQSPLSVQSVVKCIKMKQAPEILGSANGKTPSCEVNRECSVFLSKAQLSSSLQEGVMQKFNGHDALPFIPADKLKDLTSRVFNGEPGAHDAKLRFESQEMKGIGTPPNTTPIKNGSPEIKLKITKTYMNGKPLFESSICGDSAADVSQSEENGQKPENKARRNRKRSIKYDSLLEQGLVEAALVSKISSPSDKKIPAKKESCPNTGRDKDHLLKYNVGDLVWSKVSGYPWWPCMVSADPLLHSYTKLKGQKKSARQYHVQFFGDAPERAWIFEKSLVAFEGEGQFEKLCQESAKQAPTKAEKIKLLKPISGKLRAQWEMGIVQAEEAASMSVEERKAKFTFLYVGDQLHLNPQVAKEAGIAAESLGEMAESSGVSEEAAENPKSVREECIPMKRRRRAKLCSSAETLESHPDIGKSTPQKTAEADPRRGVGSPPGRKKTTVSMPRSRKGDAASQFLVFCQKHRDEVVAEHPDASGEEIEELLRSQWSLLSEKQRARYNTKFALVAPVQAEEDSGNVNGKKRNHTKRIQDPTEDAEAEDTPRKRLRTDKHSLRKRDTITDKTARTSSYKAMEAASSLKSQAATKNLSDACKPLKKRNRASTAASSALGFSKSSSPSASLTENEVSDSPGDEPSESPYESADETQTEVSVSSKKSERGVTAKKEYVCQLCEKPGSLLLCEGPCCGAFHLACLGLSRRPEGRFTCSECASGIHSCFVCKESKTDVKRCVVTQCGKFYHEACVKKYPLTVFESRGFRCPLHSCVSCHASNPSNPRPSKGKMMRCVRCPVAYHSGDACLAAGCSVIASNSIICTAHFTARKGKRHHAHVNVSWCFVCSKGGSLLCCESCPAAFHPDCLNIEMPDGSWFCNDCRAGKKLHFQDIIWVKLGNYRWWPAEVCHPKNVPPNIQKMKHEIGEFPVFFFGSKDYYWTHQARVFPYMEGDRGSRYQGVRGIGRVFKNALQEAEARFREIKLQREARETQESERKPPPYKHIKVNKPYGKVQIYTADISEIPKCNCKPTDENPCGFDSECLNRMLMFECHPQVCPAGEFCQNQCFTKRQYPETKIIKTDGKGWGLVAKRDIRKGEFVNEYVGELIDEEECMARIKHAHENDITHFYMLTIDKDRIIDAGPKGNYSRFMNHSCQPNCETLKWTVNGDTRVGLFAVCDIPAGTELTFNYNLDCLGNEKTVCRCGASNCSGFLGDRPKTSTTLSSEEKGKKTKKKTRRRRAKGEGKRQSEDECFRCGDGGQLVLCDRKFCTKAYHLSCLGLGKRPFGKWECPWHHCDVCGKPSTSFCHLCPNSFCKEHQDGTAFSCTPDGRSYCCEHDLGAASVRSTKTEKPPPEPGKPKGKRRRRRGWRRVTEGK
# Casp6 inh: caspase-6 (human) enzyme inhibition. P55212. purified caspase-6, Z-VEID-R110 cleavage fluorescence. inhibition, % at 12.5 µM. 350,000 compounds, 0.53% hits;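 active means mean inhibition across replicates at least about 35%, with every replicate also reaching that limit, limit read from the data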;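 further: 0% = median of neutral control wells and 100% = no fluorescence left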
# RAD52 anneal inh: blocks human RAD52 DNA annealing. P43351. 360,000 compounds, 0.46% hits. recombinant RAD52 DNA annealing, FRET fluorescence. inhibition, % at 18.7 µM;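 active means every replicate showing at least 50% inhibition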
# RAD54 branch: blocks human RAD54 Holliday junction branch migration. inhibition, % at 10.4 µM. FAM/BHQ fluorescence. AID 602329. Q92698. 360,000 compounds, 0.14% hits;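 active means mean normalized replicate activity at least 40 and at least half of replicates scoring 40 or more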;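 further: 0% = median of neutral control wells and 100% = median of positive control wells; inhibitors cause a drop in the FAM fluorescence signal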
# * = called active by the depositor; / = not tested or not shown.
SMILES,N-glyco inh,NSD2 HMT inh,Casp6 inh,RAD52 anneal inh,RAD54 branch
CNC(=O)CN1C(=O)c2cccc3cccc1c23,-0.3,0.6,/,/,-8.1
CCC(O)(CC)C(=O)NN(C(=O)CCl)c1ccccc1,-1.6,2.1,12.7,-5.1,/
COc1cc(NC(=O)c2cccnc2)c(Cl)cc1NC(=O)c1ccccc1,1.9,-1.2,63.8*,-10.5,3.4
CCC(=O)Nc1ccc2c(c1)C(=O)N(C)[C@@H]1CC[C@H](CC(=O)N3CCc4ccccc4C3)O[C@H]1CO2,/,/,1.0,-17.7,-0.2
O=C1/C(=C\c2ccco2)CCC/C1=C\c1ccco1,1.2,21.7,73.8*,-79.0,-9.3
COC(=O)[C@@H]1[C@@H](CO)[C@@H]2Cn3c(ccc(-c4cccc(C(=O)N(C)C)c4)c3=O)[C@@H]2N1C,/,/,2.2,5.3,4.2
CCCn1c(=O)c2sccc2n2c(CCCC(=O)NCc3ccco3)nnc12,0.6,17.3,58.1*,-15.4,-10.9
O=C(NCc1ccncc1)c1ccc(OCc2ccccc2)cc1,-4.0,-1.4,36.4*,-11.3,7.5
Oc1ccc(/C=N\Nc2cc(N3CCOCC3)nc(N3CCOCC3)n2)c(O)c1,-8.3,152.9*,7.2,-2.3,3.0
CCOc1ccc(NC(=O)c2ccc3c(SCC(=O)O)c4c(nc3c2)CCCC4)cc1,0.0,8.5,2.7,-19.7,/
OC[C@@H]1Nc2ccc(C#Cc3ccccc3)cc2[C@@H]2[C@H]1CCN2Cc1nccs1,/,/,-0.8,59.2*,/
COc1ccc(C#Cc2ccc3c(c2)[C@H]2[C@H](CCN2C(=O)c2ccncc2)[C@@H](CO)N3)cc1,/,/,1.3,51.0*,/
Cc1ccc(-c2nn(-c3ccccc3)cc2/C=C2\SC(=S)N(CC(=O)O)C2=O)cc1,0.2,/,31.1,-37.2,-8.9
S=c1[nH]c2cc(Cl)c3cccnc3c2o1,2.4,4.6,51.5*,7.0,0.8
O=C(C[C@@H]1C[C@H]2c3cc(NC(=O)NC4CCCCC4)ccc3O[C@H]2[C@@H](CO)O1)NCc1ccccn1,/,/,-0.1,-10.7,0.8
N=C(N)c1ccc(N)cc1,0.0,/,-26.0,99.6*,46.5
C1=C2C[N+]3(CCCC3)CC2Cc2ccc3ccccc3c21 (stereo not given),4.2,3.9,-5.3,23.2,54.1*
CCOc1cc(/C=C\[N+](=O)[O-])ccc1OCC(=O)Nc1ccccc1C,-0.2,-2.0,/,/,-15.3
COc1ccc(-c2nn(-c3ccccc3)cc2/C=C2/SC(=S)N(CCC(=O)O)C2=O)cc1,1.9,-1.6,46.5*,-191.7,0.8
O=C(O)CN1C(=O)/C(=C\c2cc(Br)ccc2OCc2ccc(Cl)cc2Cl)SC1=S,2.3,3.5,85.7*,-18.1,2.9
CCCCCC(=O)Nc1cc(S(=O)(=O)O)cc2cc(S(=O)(=O)O)cc(O)c12,0.1,105.0*,98.1*,27.0,/
c1coc(-c2nc3ccccc3nc2-c2ccco2)c1,4.4,/,69.2*,-36.3,-0.9
CN(C)c1ccc2c(c1)[C@@H]1C[C@H](CC(=O)N3CCCCC3)O[C@H](CO)[C@@H]1O2,/,/,22.8,-177.7,/
COc1ccc2c3c(n(C)c2c1)[C@@H](CO)NCC31CN(Cc2ccccc2Cl)C1,/,/,-2.9,5.9,/
C#CC[N+](C)(C)CCCCCCCCCC,40.3*,-1.4,7.6,8.2,-15.0
SMILES,N-glyco inh,NSD2 HMT inh,Casp6 inh,RAD52 anneal inh,RAD54 branch
CCC(C)(C)NC(=O)CN(C(=O)CNS(=O)(=O)c1ccc(F)cc1)c1ccc2c(c1)OCCO2,0.1,/,47.4*,7.8,-3.3
CCCCn1c(N)c(N(Cc2ccccc2OC)C(=O)c2cc(=O)[nH]c3ccccc23)c(=O)[nH]c1=O,0.4,-0.4,-1.6,-6.5,0.2
Cc1cccn2c(=O)c3cc(C(=O)NCCN4CCOCC4)n(C)c3nc12,-3.5,-3.1,-4.1,-37.4,16.4
COc1ccc(C#Cc2ccc3c(c2)[C@H]2[C@H](CCN2C(=O)c2ccccn2)[C@@H](CO)N3)cc1,/,/,2.2,19.0,/
O=C(C[C@H]1C=C[C@H](NC(=O)c2ccccc2)[C@H](CO)O1)NCCc1ccncc1,/,/,41.0*,1.3,8.5
CC(O)CNCCCOc1cccc(Oc2ccccc2)c1 (stereo not given),-4.5,3.4,0.0,-3.2,-1.6
COc1ccc(Cc2c(-c3ccco3)nc3c(C)cc(Br)cn23)c(C)c1,2.3,/,38.9*,-35.8,1.7
